ChEMBL document CHEMBL2218924, “A broad activity screen in support of a chemogenomic map for kinase signalling research and drug discovery” (Biochem J, 2013)

Assays:
[1] = biological target: Mitogen-activated protein kinase 10 (Homo sapiens) (UniProt P53779); settings: at 10 µM
[2] = biological target: Vascular endothelial growth factor receptor 2 (Homo sapiens) (UniProt P35968); settings: at 1 µM
[3] = biological target: Vascular endothelial growth factor receptor 2 (Homo sapiens) (UniProt P35968); settings: at 10 µM
[4] = biological target: LIM domain kinase 1 (Homo sapiens) (UniProt P53667); settings: at 1 µM
[5] = biological target: LIM domain kinase 1 (Homo sapiens) (UniProt P53667); settings: at 10 µM
[6] = biological target: T1, Serine/threonine-protein kinase STK11 (Homo sapiens) (UniProt Q15831); settings: at 1 µM
T1 sequence (whole entry): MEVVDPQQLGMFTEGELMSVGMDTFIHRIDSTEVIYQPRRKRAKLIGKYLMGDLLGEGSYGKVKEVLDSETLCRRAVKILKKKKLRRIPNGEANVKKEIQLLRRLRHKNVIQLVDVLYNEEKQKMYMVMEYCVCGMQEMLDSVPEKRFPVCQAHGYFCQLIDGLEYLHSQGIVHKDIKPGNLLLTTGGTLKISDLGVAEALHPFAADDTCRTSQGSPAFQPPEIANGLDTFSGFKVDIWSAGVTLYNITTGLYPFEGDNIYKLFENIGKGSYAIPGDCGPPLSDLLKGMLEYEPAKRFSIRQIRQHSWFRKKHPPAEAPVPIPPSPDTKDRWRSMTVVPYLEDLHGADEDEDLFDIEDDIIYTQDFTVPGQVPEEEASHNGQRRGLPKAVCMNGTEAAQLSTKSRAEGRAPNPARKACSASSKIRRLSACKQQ

[7] = biological target: T1, Serine/threonine-protein kinase STK11 (Homo sapiens); settings: at 10 µM
[8] = biological target: Serine/threonine-protein kinase 10 (Homo sapiens) (UniProt O94804); settings: at 1 µM
[9] = biological target: Serine/threonine-protein kinase 10 (Homo sapiens) (UniProt O94804); settings: at 10 µM
[10] = biological target: Tyrosine-protein kinase Lck (Homo sapiens) (UniProt P06239); settings: at 1 µM
Sequence of Tyrosine-protein kinase Lck (Homo sapiens) (P06239 2-509 limits assumed): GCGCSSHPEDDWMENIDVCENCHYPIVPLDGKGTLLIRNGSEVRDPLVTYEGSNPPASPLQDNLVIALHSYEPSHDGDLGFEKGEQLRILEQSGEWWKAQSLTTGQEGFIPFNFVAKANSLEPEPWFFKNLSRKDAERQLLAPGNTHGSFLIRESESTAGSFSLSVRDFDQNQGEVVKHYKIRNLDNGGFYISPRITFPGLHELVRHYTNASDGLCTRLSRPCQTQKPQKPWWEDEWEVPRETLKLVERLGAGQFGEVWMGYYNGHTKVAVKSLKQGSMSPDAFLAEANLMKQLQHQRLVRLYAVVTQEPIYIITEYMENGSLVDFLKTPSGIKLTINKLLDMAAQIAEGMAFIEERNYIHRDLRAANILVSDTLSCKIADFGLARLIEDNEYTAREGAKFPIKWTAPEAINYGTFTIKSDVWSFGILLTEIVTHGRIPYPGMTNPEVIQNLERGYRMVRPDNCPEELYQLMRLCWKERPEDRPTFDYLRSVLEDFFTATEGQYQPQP

Sequence of Mitogen-activated protein kinase 10 (Homo sapiens) (P53779 whole entry): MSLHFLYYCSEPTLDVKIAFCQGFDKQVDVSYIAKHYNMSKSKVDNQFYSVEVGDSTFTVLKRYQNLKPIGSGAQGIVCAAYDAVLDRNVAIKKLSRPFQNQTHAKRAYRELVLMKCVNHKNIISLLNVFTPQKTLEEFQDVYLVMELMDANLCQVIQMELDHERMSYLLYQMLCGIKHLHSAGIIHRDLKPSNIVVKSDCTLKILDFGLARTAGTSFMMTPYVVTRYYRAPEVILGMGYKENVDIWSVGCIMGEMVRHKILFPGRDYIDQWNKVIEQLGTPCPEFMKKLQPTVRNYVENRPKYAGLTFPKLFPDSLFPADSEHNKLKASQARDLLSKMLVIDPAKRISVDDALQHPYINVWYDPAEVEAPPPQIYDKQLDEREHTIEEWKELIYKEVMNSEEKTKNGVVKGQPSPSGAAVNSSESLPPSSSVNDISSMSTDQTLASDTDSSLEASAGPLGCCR
Sequence of Serine/threonine-protein kinase 10 (Homo sapiens) (O94804 whole entry, looked up): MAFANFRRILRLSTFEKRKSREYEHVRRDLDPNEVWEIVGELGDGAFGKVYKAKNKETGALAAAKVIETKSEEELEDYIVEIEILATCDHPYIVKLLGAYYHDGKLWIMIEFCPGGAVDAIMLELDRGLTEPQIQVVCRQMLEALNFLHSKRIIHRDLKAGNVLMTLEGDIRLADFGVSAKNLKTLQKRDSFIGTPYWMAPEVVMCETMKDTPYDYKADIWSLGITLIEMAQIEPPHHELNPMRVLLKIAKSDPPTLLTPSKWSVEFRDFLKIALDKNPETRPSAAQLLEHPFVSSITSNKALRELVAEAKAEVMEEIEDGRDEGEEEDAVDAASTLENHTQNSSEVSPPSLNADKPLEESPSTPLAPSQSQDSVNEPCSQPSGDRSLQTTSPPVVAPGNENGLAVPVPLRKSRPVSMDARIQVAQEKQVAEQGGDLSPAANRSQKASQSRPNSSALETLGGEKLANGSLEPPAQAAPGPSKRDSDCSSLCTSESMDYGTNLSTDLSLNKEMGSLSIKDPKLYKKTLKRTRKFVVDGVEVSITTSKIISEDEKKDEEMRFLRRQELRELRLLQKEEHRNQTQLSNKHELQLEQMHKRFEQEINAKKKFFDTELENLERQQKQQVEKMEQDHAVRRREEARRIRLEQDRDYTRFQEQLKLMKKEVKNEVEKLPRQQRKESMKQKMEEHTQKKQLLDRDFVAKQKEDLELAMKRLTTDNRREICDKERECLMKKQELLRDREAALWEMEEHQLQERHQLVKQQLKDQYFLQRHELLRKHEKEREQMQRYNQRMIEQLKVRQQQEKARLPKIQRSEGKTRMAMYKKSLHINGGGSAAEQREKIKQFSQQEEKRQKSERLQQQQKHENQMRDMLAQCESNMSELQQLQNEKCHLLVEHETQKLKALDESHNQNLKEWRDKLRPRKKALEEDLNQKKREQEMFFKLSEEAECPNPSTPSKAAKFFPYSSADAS
Sequence of LIM domain kinase 1 (Homo sapiens) (P53667 whole entry, looked up, the tested form may be a part): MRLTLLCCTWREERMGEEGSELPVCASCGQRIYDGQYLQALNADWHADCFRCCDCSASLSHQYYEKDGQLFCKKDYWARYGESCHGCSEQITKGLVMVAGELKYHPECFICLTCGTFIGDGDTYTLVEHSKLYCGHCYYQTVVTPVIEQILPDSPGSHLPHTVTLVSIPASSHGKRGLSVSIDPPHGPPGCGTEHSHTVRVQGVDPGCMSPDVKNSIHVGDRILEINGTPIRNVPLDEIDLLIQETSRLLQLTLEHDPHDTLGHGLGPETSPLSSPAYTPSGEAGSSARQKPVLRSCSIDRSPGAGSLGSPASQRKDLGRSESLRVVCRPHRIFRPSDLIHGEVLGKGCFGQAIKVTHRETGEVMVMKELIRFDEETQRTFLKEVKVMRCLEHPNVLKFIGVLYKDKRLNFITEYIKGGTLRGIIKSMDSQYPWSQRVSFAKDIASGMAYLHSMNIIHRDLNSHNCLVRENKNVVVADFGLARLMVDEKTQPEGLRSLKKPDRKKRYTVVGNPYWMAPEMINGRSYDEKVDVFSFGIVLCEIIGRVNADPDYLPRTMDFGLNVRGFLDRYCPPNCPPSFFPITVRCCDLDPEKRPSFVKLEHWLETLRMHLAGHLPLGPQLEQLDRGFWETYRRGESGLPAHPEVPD
Sequence of Vascular endothelial growth factor receptor 2 (Homo sapiens) (P35968 whole entry, the tested form may be a part): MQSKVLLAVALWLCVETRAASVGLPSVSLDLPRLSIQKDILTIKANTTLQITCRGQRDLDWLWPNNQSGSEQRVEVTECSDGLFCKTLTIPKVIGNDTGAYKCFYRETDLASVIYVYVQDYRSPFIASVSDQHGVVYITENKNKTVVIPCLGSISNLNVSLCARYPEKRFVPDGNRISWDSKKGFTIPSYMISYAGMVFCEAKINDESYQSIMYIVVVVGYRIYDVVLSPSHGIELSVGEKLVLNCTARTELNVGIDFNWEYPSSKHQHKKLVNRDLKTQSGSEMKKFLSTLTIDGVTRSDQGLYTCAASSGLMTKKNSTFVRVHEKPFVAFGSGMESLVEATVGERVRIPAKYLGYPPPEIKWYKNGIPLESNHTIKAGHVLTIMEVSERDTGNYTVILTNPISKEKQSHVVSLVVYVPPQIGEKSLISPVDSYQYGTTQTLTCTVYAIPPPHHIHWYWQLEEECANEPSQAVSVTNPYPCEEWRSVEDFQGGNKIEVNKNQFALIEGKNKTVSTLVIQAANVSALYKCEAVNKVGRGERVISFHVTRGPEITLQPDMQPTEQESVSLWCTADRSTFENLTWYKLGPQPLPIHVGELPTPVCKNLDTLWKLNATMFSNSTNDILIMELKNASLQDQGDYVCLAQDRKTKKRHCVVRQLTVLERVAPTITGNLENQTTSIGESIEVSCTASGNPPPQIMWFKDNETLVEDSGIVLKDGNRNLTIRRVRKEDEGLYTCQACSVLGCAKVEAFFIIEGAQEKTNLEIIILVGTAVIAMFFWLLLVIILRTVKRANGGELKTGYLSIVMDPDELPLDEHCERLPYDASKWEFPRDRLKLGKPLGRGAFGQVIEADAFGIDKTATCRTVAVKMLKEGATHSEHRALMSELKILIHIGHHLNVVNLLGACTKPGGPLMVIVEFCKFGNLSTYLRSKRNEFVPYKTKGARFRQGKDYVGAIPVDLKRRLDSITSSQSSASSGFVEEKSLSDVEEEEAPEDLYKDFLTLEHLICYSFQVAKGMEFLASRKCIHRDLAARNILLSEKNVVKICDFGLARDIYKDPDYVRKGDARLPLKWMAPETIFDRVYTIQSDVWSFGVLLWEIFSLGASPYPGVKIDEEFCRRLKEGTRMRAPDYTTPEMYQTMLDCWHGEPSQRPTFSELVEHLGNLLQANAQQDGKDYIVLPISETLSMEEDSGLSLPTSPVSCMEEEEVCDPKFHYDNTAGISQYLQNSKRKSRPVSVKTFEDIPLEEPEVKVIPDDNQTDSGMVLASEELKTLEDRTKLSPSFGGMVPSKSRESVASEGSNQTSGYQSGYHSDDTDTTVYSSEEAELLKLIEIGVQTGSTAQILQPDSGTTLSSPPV

Row | SMILES | residual activity [1] [%] | residual activity [2] [%] | residual activity [3] [%] | residual activity [4] [%] | residual activity [5] [%] | residual activity [6] [%] | residual activity [7] [%] | residual activity [8] [%] | residual activity [9] [%] | residual activity [10] [%]
1 | Ic1cccc(CSc2nnc(-c3ccncc3)o2)c1 | 68 | 77 | 65 | 84 | 75 | 96 | 94 | 104 | 95 | 58
2 | CCN(CC)CCCCN1c2ccccc2Oc2ccc(Cl)cc21 | 137 | 112 | 104 | 133 | 98 | 103 | 94 | 110 | 100 | 84
3 | COc1cc2ncnc(Nc3ccc(O)c(Br)c3)c2cc1OC | 13 | 30 | 4 | 78 | 49 | 106 | 97 | 17 | 8 | 27
4 | CNc1cc2c(Nc3cccc(Br)c3)ncnc2cn1 | 60 | 85 | 40 | 102 | 43 | 99 | 95 | 27 | 10 | 87
5 | Nc1cccc(-c2cc3c(Oc4cccc(O)c4)ncnc3[nH]2)c1 | 57 | 5 | 2 | 14 | 4 | 67 | 11 | 34 | 9 | 3
6 | O=C1Nc2ccccc2/C1=C1/Nc2ccccc2/C1=N\OCCC(O)CO (stereo not given) | 20 | 3 | 1 | 42 | 33 | 30 | 3 | 62 | 70 | 4
7 | Nc1n[nH]c2nnc(-c3c(-c4ccccc4)nn4ccccc34)cc12 | 0 | 86 | 59 | 82 | 85 | 91 | 94 | 80 | 29 | 88
8 | CO[C@@H]1[C@H](N(C)C(=O)c2ccccc2)C[C@H]2O[C@]1(C)n1c3ccccc3c3c4c(c5c6ccccc6n2c5c31)C(=O)NC4 | 27 | 3 | 2 | 22 | 4 | 95 | 93 | 21 | 9 | 13
9 | Cc1cc2ncc(-c3ccccc3)nc2cc1C | 70 | 92 | 79 | 109 | 93 | 108 | 99 | 89 | 93 | –
10 | c1ccc(-c2n[nH]cc2-c2ccnc3ccccc23)nc1 | 52 | 57 | 23 | 90 | 74 | 96 | 94 | 90 | 93 | 123
11 | Cc1nc2cc3nc(-c4cccs4)cnc3cc2n1C | 107 | 36 | 5 | 116 | 99 | 97 | 107 | 107 | 99 | 112
12 | COc1cc2ncnc(N3CCN(C(=O)Nc4ccc(Oc5ccccc5)cc4)CC3)c2cc1OC | 89 | 80 | 38 | 54 | 14 | 99 | 89 | 90 | 85 | 98
13 | O=C(O)c1ccc2c3c1cccc3c(=O)n1c3ccccc3nc21 | 34 | 41 | 56 | 101 | 89 | 107 | 95 | 60 | 39 | 83
14 | O=C(Nc1cccc(Nc2nccc(Nc3cccc(C(F)(F)F)c3)n2)c1)C1CC1 | -3 | 81 | 25 | 26 | 4 | 100 | 94 | 66 | 44 | 73
15 | O=C(Nc1cccc(Nc2cc(Nc3cccc(C(F)(F)F)c3)ncn2)c1)C1CC1 | 52 | 96 | 75 | 87 | 31 | 102 | 96 | 92 | 57 | 72
16 | CN(C)c1ccc(/C=C2\C(=O)Nc3ccccc32)cc1 | 106 | 4 | 3 | 108 | 89 | 94 | 102 | 100 | 77 | 129
17 | COc1ccc(OC)c2c(=S)c3ccccc3[nH]c12 | 65 | 88 | 97 | 93 | 88 | 97 | 95 | 94 | 89 | 101
18 | CC(=O)O/N=C1\C(=C2\C(=O)Nc3cc(Br)ccc32)Nc2ccccc21 | 61 | 67 | 5 | 83 | 50 | 98 | 92 | 53 | 46 | 16
19 | N#C/C(=C(\N)Sc1ccc(N)cc1)c1ccccc1C(F)(F)F | 83 | 97 | 97 | 91 | 85 | 105 | 93 | 69 | 83 | 83
20 | Nc1nc(Nc2ccc(S(N)(=O)=O)cc2)nn1C(=S)Nc1c(F)cccc1F | 3 | 0 | 0 | 5 | 2 | 87 | 41 | 0 | 0 | 4
21 | O=C1NC(=O)/C(=C\c2ccc3nccnc3c2)S1 | 104 | 87 | 63 | 91 | 81 | 90 | 78 | 71 | 35 | 108

Row | SMILES | residual activity [1] [%] | residual activity [2] [%] | residual activity [3] [%] | residual activity [4] [%] | residual activity [5] [%] | residual activity [6] [%] | residual activity [7] [%] | residual activity [8] [%] | residual activity [9] [%] | residual activity [10] [%]
22 | CO[C@H]1C[C@@H]2CC[C@@H](C)[C@@](O)(O2)C(=O)C(=O)N2CCCC[C@H]2C(=O)O[C@H]([C@H](C)C[C@@H]2CC[C@@H](O)[C@H](OC)C2)CC(=O)[C@H](C)/C=C(\C)[C@@H](O)[C@@H](OC)C(=O)[C@H](C)C[C@H](C)/C=C/C=C/C=C/1C | 153 | 100 | 96 | 102 | 91 | 101 | 99 | 85 | 90 | 121
23 | O=C1Nc2cc(Br)ccc2/C1=C1/Nc2ccccc2/C1=N\O | 16 | 3 | 2 | 33 | 49 | 99 | 81 | 72 | 69 | 2
24 | CC[n+]1c(/C=C/N(C)c2ccccc2)n(-c2ccccc2)c2ccc(-c3nc4ccccc4s3)cc21 | 93 | 109 | 87 | 124 | 96 | 98 | 104 | 107 | 92 | 133
25 | Cc1nc(-c2ccccc2)c(-c2ccncc2)o1 | 19 | 95 | 78 | 106 | 86 | 111 | 100 | 119 | 105 | 92
26 | CC(C)n1cnc2c(NCc3ccccc3)nc(NCCCO)nc21 | 58 | 98 | 93 | 92 | 88 | 105 | 101 | 102 | 96 | 89
27 | CCC(=O)Nc1ccc2ncnc(Nc3cccc(Br)c3)c2c1 | 37 | 95 | 75 | 97 | 76 | 96 | 96 | 50 | 33 | 79
28 | O=C1c2ccccc2-[n+]2ccc3c([nH]c4ccccc43)c21 | 62 | 88 | 78 | 91 | 88 | 100 | 97 | 94 | 90 | 85
29 | NC(=O)c1ccc2[nH]c(-c3ccc(Oc4ccc(Cl)cc4)cc3)nc2c1 | 98 | 84 | 43 | 93 | 55 | 103 | 94 | 83 | 58 | 83
30 | Oc1c2ccccc2c2c3c(cccc13)N=N2 | -6 | 17 | 3 | 64 | 30 | 75 | 41 | 87 | 62 | 70
31 | Nc1ccc2ncnc(NCCc3ccc(Oc4ccccc4)cc3)c2c1 | 80 | 79 | 53 | 106 | 80 | 105 | 94 | 92 | 75 | 76
32 | O=c1cc(-c2cccc3c2Sc2ccccc2S3)oc(N2CCOCC2)c1 | 89 | 90 | 89 | 98 | 92 | 95 | 99 | 98 | 101 | 103
33 | CC#CC(=O)Nc1cc2c(Nc3ccc(F)c(Cl)c3)ncnc2cn1 | 61 | 107 | 86 | 100 | 91 | 102 | 98 | 96 | 86 | 105
34 | O=C1NC(=O)/C(=C/c2ccc3c(c2)OC(F)(F)O3)S1 | 83 | 105 | 97 | 110 | 88 | 102 | 94 | 89 | 89 | 125
35 | Cn1nc2c3c(cccc31)C(=O)c1ccccc1-2 | 9 | 84 | 45 | 86 | 80 | 102 | 84 | 73 | 68 | –
36 | Oc1ccc(Nc2nc(-c3ccc(Cl)cc3)cs2)cc1 | 115 | 104 | 92 | 102 | 102 | 108 | – | 109 | 107 | 93
37 | COc1ccc(C(=O)Nc2sc3c(c2C(N)=O)CCCC3)cc1OC | 69 | 71 | 75 | 102 | 86 | 104 | 105 | 100 | 87 | 100
38 | CCOc1cc2ncnc(Nc3cccc(Br)c3)c2cc1OCC | 11 | 54 | 13 | 107 | 49 | 98 | 94 | 23 | 10 | 39
39 | O=C1NC(=O)c2cc(Nc3ccc(F)cc3)c(Nc3ccc(F)cc3)cc21 | – | 99 | 61 | 100 | 91 | 102 | 93 | 89 | 32 | 103
40 | Cc1cccc(-c2[nH]c(C(C)(C)C)nc2-c2ccc3c(c2)OCO3)n1 | 85 | 101 | 79 | – | 95 | 102 | 101 | 87 | 106 | 146
41 | Cc1ccc(NC2=CC(=O)c3sc(C)nc3C2=O)cc1 | 82 | 97 | 89 | 84 | 82 | 98 | 98 | 113 | 105 | 86
